KLF5 inh: suppresses KLF5 promoter-driven expression; AID 1700; inhibition, % at 5 µM; 290,000 compounds, 0.23% hits; DLD-1 KLF5 promoter-luciferase reporter, luminescence;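 active = inhibition above a per-plate limit of that plate's mean compound inhibition plus 3 SD, cut at about 60% in these data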;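 also: 0% = DMSO wells and 100% = LY294002 at 200 µM; higher means less KLF5 promoter-driven luciferase light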
aSyn UTR inh: 5' untranslated region of α-synuclein, MLPCN primary screen. alpha-synuclein 5'UTR reporter, inhibitor activity. inhibition, % (tested at 7.5 µM). 300,000 compounds, 0.82% hits. AID 1813; in the data active = inhibition above about 60%;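 also: H4 neuroglioblastoma cells stably carrying SNCA 5'UTR luciferase fusion; 0% = DMSO wells and 100% = positive control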
Wee1 degr inh: blocks degradation of human Wee1 kinase | P30291 | HeLa Luc-Wee1K328M stability, luciferase luminescence; 100% = proteasome inhibitor MG132 effect | reporter increase, % at 5 µM | 220,000 compounds, 1.2% hits | AID 1321;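 active = activation above the mean of all tested compounds plus 3 SD, set per screening run, cut at about 8.8% in these data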;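 also: cells exposed to compound for 20 h before luminescence read; 0% = DMSO alone and 100% = MG132 at 30 µM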
Target sequence (P30291 whole entry K328M): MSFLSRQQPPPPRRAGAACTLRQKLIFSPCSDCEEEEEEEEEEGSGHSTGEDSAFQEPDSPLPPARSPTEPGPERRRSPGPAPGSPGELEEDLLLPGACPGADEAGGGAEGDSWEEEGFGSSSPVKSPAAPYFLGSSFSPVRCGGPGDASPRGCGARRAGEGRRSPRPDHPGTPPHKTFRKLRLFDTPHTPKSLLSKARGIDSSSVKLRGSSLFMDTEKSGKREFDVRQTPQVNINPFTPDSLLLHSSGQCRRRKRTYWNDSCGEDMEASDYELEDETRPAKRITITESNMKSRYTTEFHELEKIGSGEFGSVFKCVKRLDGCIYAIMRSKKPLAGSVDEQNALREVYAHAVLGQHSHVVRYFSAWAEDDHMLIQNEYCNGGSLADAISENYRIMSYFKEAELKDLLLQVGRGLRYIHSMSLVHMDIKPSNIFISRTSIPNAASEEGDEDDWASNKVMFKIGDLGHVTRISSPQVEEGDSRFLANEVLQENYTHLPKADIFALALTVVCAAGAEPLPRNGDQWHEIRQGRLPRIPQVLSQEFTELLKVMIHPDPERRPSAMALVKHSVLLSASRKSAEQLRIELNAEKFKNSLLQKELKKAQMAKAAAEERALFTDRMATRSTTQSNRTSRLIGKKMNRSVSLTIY
HIF act: HIF pathway transcriptional activation. U2OS HRE-luciferase reporter, luminescence; normalized: DMSO 0%, desferrioxamine 100%. 300,000 compounds, 0.32% hits. activation, % at 7.5 µM (by protocol);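 active = mean activation of at least 10% of the iron chelator positive control signal, with at least half of replicates also reaching 10%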
Platelet DG rel: modulates dense granule release in human platelets | inhibition, %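 (compounds screened at 7.5 µM in platelet-rich plasma)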 | 300,000 compounds, 0.22% hits | human platelet-rich plasma, SFLLRN dense granule ATP release, luminescence;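 active = mean replicate score, as percent of positive control, at or above 50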
Numbers without * were called inactive. Only some compounds are listed: those with a hit (about 2.1% of all), similar ones and a draw of the others.

How did COc1ccc2[nH]c(=O)c(CN(C(=O)C3CCCO3)c3ccc(C)c(C)c3)cc2c1 (centres undefined) do in these assays?
KLF5 inh: -11.7; aSyn UTR inh: -4.8; Wee1 degr inh: 9.4*; HIF act: -0.3; Platelet DG rel: -0.9

Results for COc1cc(-c2nnc(COC(=O)c3cccn3C)o2)cc(OC)c1OC ?
KLF5 inh: 2.8; aSyn UTR inh: 18.3; HIF act: 0.1; Platelet DG rel: -6.9

Results for COc1ccc(CNC(=O)C2CCCN(S(=O)(=O)N3CCC(C)CC3)C2)c(OC)c1 (centres undefined) ?
KLF5 inh: -14.0; aSyn UTR inh: 10.0; HIF act: -0.2; Platelet DG rel: 1.9

How did CCOC(=O)Nc1ccc(=O)n(Cc2c(Cl)cccc2Cl)c1 do in these assays?
KLF5 inh: -9.0; aSyn UTR inh: 10.4; Wee1 degr inh: 2.7; HIF act: -0.6; Platelet DG rel: 1.6

What do the screens show for `COc1cccc(/C=N/NC(=O)c2cc(-c3cccn3C)n[nH]2)c1O`?
KLF5 inh: 28.1; aSyn UTR inh: 94.7*; Wee1 degr inh: -0.9; Platelet DG rel: 19.1

What do the screens show for `Cn1c(=O)c(=O)n(C)c2cc(S(=O)(=O)N3CCCC3C(=O)NCc3ccco3)ccc21` (centres undefined)?
KLF5 inh: -9.0; aSyn UTR inh: -4.6; Wee1 degr inh: 9.0*; HIF act: -0.2; Platelet DG rel: 2.3

What do the screens show for `OCc1ccc(N=Nc2ccccc2)cc1`?
aSyn UTR inh: -83.6; HIF act: 10.4*; Platelet DG rel: 7.6

Results for COc1ccc(F)cc1CN1CCN(c2ncnc3scc(-c4ccccc4)c23)CC1 ?
KLF5 inh: -8.6; aSyn UTR inh: 98.1*; Wee1 degr inh: 0.8; HIF act: -0.4; Platelet DG rel: -2.2

What do the screens show for `Cc1ccc(NC(=O)c2cc(NC(=O)c3ccco3)ccc2N2CCOCC2)cc1Cl`?
KLF5 inh: -20.5; aSyn UTR inh: -6.3; Wee1 degr inh: -2.2; HIF act: 0.7; Platelet DG rel: -1.5

Results for COc1ccc(CN(C)CC(=O)Nc2ccc(SC(F)F)cc2)cc1OC ?
KLF5 inh: -17.5; aSyn UTR inh: 6.0; Wee1 degr inh: -2.7; HIF act: 57.4*; Platelet DG rel: -6.8

How did O=C(CSc1nnc(Nc2ccccc2)s1)NN1C(=O)NC2(CCCCC2)C1=O do in these assays?
KLF5 inh: -14.5; aSyn UTR inh: -12.2; Wee1 degr inh: 1.7; HIF act: 0.3; Platelet DG rel: 12.1

How did CC(=O)N1CCN(S(=O)(=O)c2cccc(C(=O)NCCC3=CCCCC3)c2)CC1 do in these assays?
aSyn UTR inh: 5.4; HIF act: 0.0; Platelet DG rel: -6.4

How did CCCOc1ccc(/C(O)=C2/C(=O)C(=O)N(CCCn3ccnc3)C2c2ccc(C)o2)cc1 (centres undefined) do in these assays?
KLF5 inh: 8.5; aSyn UTR inh: -75.8; Wee1 degr inh: 9.7*; HIF act: -0.3; Platelet DG rel: 24.3

Results for Cc1ccc(-c2nc(N/N=C/c3cccc([N+](=O)[O-])c3)c3ccccc3n2)cc1 ?
KLF5 inh: -1.4; aSyn UTR inh: -153.1; Wee1 degr inh: 2.5; HIF act: 1.0; Platelet DG rel: 16.0

Results for O=C(Cn1c2ccccc2c(=O)c2ccccc21)N/N=C/c1ccc(N2CCCC2)c([N+](=O)[O-])c1 ?
KLF5 inh: -7.8; aSyn UTR inh: 111.0*; Wee1 degr inh: 4.5; Platelet DG rel: inconclusive

What do the screens show for `Cc1cc(C)c2c(CN3CCCCC3)cc(=O)oc2c1`?
KLF5 inh: -21.2; aSyn UTR inh: -8.3; HIF act: -3.0; Platelet DG rel: 0.8

What do the screens show for `Cn1c(=O)cc(C(=O)N/N=C/c2ccc(F)cc2)[nH]c1=O`?
KLF5 inh: -9.2; aSyn UTR inh: 7.9; Wee1 degr inh: -1.4; HIF act: 11.8*; Platelet DG rel: 21.6

Results for COc1ccc(/C(C)=N/NC(=O)c2cccc(S(=O)(=O)N3CCCC3)c2)c(O)c1 ?
aSyn UTR inh: 77.6*; HIF act: 33.4*; Platelet DG rel: 3.1

How did Cn1cccc1-c1nc2ccc(NC(=O)c3ccccc3)cc2[nH]1 do in these assays?
KLF5 inh: -22.7; aSyn UTR inh: -124.5; Wee1 degr inh: 10.2*; HIF act: 1.6; Platelet DG rel: -7.5

What do the screens show for `COc1ccc(Nc2ncnc3scc(-c4ccc(OC)cc4)c23)cc1`?
KLF5 inh: -11.5; aSyn UTR inh: -42.3; Wee1 degr inh: -0.4; HIF act: 1.6; Platelet DG rel: -6.0

How did Cc1ccc(-n2nnc3c(=O)n(CC(=O)NCc4ccccc4)cnc32)cc1 do in these assays?
KLF5 inh: -26.5; aSyn UTR inh: 7.4; Wee1 degr inh: 14.7*; HIF act: -0.4; Platelet DG rel: 4.1

What do the screens show for `CC(=O)N1c2ccc(S(=O)(=O)NCCC(=O)N(C)Cc3ccccc3)cc2CC1C` (centres undefined)?
KLF5 inh: -12.3; aSyn UTR inh: 1.6; Platelet DG rel: 1.7

How did COc1ccc(NC(=O)C2CCCN(c3nn4c(=O)cc(C)nc4s3)C2)cc1 (centres undefined) do in these assays?
KLF5 inh: -42.9; aSyn UTR inh: 15.6; HIF act: 0.1; Platelet DG rel: 103.7*

What do the screens show for `N#Cc1c(SCc2ccccc2)sc(C(=O)c2ccccc2)c1N`?
KLF5 inh: -17.8; aSyn UTR inh: 2.6; Wee1 degr inh: 9.2*; HIF act: -0.5; Platelet DG rel: 5.6

What do the screens show for `Cn1c(CCN2CCN(c3ccccn3)CC2)nc2cc(NS(=O)(=O)c3ccc(Cl)cc3)ccc21`?
KLF5 inh: -14.5; aSyn UTR inh: 8.0; HIF act: 2.0; Platelet DG rel: -3.9

Results for CCOC(=O)N1CCN(C(=O)/C=C/c2ccc(C(C)(C)C)cc2)CC1 ?
KLF5 inh: -23.5; aSyn UTR inh: 24.0; HIF act: 0.8; Platelet DG rel: 4.4

Results for CCN1CCN(S(=O)(=O)c2ccc(Cl)c(C(=O)NC(C)(C)C)c2)CC1 ?
KLF5 inh: 5.2; aSyn UTR inh: 5.2; Wee1 degr inh: -2.4; HIF act: -2.0; Platelet DG rel: 22.7

Results for Cc1ccn2c(=O)nc(SCC(=O)N3CCCC3)nc2c1 ?
aSyn UTR inh: -3.6; HIF act: 0.0; Platelet DG rel: -5.5

Results for O=C(Nc1ccc2oc(-c3ccccc3)nc2c1)C1CCCO1 (centres undefined) ?
KLF5 inh: -160.5; aSyn UTR inh: -161.9; Wee1 degr inh: 0.7; HIF act: 2.1; Platelet DG rel: 8.4

What do the screens show for `Clc1cccc(Cl)c1CSc1nnc(CN2CCOCC2)n1-c1ccccc1`?
KLF5 inh: -38.7; aSyn UTR inh: 12.2; Wee1 degr inh: 10.5*; HIF act: -0.5; Platelet DG rel: 4.1

Results for C[C@H]1COC2=C1C(=O)C(=O)c1c2ccc2c1CCCC2(C)C ?
KLF5 inh: -5.8; aSyn UTR inh: 101.6*; Wee1 degr inh: 1.5; HIF act: 0.2; Platelet DG rel: 0.3

Results for CN1CCC2(CC1)N=C(c1ccc(F)cc1)C(=S)N2C(=O)c1ccc(C(C)(C)C)cc1 ?
KLF5 inh: 1.5; aSyn UTR inh: 10.2; Wee1 degr inh: 1.0; HIF act: 191.2*; Platelet DG rel: 17.7

How did COC(=O)c1ccc(CSc2nc3c(c(=O)n2-c2ccc(F)cc2)SCC3)o1 do in these assays?
KLF5 inh: 15.7; aSyn UTR inh: 6.1; Wee1 degr inh: 0.4; HIF act: 10.5*; Platelet DG rel: 4.3

What do the screens show for `COc1ccc(C)cc1NC(=O)c1cc2c(CO)cnc(C)c2oc1=N`?
KLF5 inh: 13.1; aSyn UTR inh: 9.3; Wee1 degr inh: 9.2*; Platelet DG rel: 7.0

Bioassay records: PubChem BioAssay, several laboratories
